Bioassay records (PubChem BioAssay)
VACV Venus inh – vaccinia inhibition (Venus reporter) | AID 720580 | Vaccinia virus Venus reporter expression, fluorescence | Potency, µM (titrated, usually from 36.5 µM), hits mostly inhibitors | hit rate 0.46% among 330,000; calls by dose curve; tested in A549 cells; note: nearly all actives have a fitted effect of over 30% in size
Marburg entry inh – inhibitors of Marburg virus binding or cell entry. Marburg virus pseudotyped entry inhibition, cell reporter. AID 540276. Potency, µM (series often up to 37.8 µM), usual class: inhibitors. hit rate 1.8% among 300,000; calls by dose curve; tested in HEK293 cells
HCMV inh – blocks human cytomegalovirus replication; HFF cells, HCMV-luciferase reporter, 72 h; stronger effect = lower value; activity change, negative = inhibition, % at 57.5 µM; hit rate 4.5% among 410,000; AID 1259415; in the data active = activity change below about -60%; inconclusive = no clear call, values can overlap the other calls; inactive = above about -39%
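Inhibition of viral replication was scored as loss of reporter luminescence in HFFs infected with HCMV-luciferase (MOI 1 PFU/cell) for 72 h; compounds tested at 2 doses, normalized to buffer and Salinomycin controls.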
VACV mCherry inh – inhibitors of vaccinia virus infection (mCherry reporter signal). Vaccinia virus mCherry reporter infection, fluorescence. Potency, µM (doses to about 36.5 µM), usual class: inhibitors. hit rate 0.63% among 310,000. AID 720579; calls by dose curve; tested in A549 cells; note: nearly all actives have a fitted effect of over 35% in size
LASV entry inh – blocks Lassa virus binding to or entry into cells | Lassa virus pseudotype entry inhibition, cell reporter | Potency, µM (top dose mostly 37.9 µM), actives largely listed as inhibitors | hit rate 1.2% among 300,000; calls by dose curve; tested in HEK293 cells; note: nearly all actives have a fitted effect of over 50% in size
FMDV inh – foot and mouth disease virus antiviral activity | hit rate 1.2% among 410,000 | FMDV antiviral cell-based qHTS | Potency, µM (series often up to 57.9 µM), actives largely listed as inhibitors; calls by dose curve; tested in HEK293T cells; note: read-out not given here; nearly all actives have a fitted effect of over 45% in size
A number is an active result; - = inactive; ? = inconclusive; . = no result given; ! = a repeat was not active; [ ] = remark or other dose. Only some compounds are listed: those with a hit (about 6.5% of all), similar ones and a draw of the others.

SMILES	VACV Venus inh	Marburg entry inh	HCMV inh	VACV mCherry inh	LASV entry inh	FMDV inh
CC(=O)Nc1ccc(NC(=O)c2cc(=O)c3ccccc3o2)cc1	-	-	-85!	-	-	-
CCc1ccc(OC(C)c2nc(-c3ccc(-n4cccc4)cc3)no2)cc1 (stereo not given)	-[7.34 µM]	-	-	-[7.34 µM]	?	-
COC(=O)C1CCN(Cc2ccc3c(c2)CN(C(=O)c2cc4cc(F)ccc4[nH]2)CCO3)CC1	-	.	.	-	.	-
CCOc1ccccc1N1CC(O)=C(c2nc3ccccc3s2)C1=N	?	5.8µM	-	-	?	.
Cc1ccc(C(=O)N/C(=C\c2ccc(-c3ccc(Br)cc3)o2)C(=O)NCCCN(C)C)cc1	.	.	-101	.	.	?
COCCn1c(C)cc(C(=O)COc2ccc(C)nc2[N+](=O)[O-])c1C	.	.	-93.9	.	.	3.55µM
COc1ccccc1NC(=O)C1=C(C)Nc2nc(SCc3ccccc3)nn2C1c1cccnc1 (stereo not given)	-	-	-	-	?	-
O=C(CNC(=O)c1ccco1)N/N=C/c1ccc(O)cc1O	.	.	-	.	.	-
CCC(C)NCC(=O)Nc1ccc(-c2nc3cc(NC(=O)CNC(C)CC)ccc3o2)cc1 (stereo not given)	-	?	-84	.	?	-
S=c1[nH]nc(COc2ccccc2)n1/N=C/c1ccccc1Cl	-	-	?	-	?	-
CN(C)c1ccc(N=Nc2ccccc2)cc1	-	.	.	-	.	.
CCN1CCN(c2c(/C=C3\SC(=S)N(Cc4ccco4)C3=O)c(C)c(C#N)c(=O)n2C)CC1	-	13µM	-73	-	?	-
CCOc1ccccc1CNC(=O)C1CCN(C(=O)N2CCOc3ccc(Cl)cc32)CC1	-	.	-	-	?	-
CCCCC[C@H](O)/C=C/C1C(=O)C=C[C@H]1C/C=C\CCCC(=O)OC (stereo not given in full)	-	.	-109.8	-	.	25.1µM
COc1ccc(N2CCN(C(=O)CCc3c(C)nc4c(-c5ccccc5)c(C)nn4c3C)CC2)cc1	-	?	-	-	-	?
O=C(CCCCCn1c(=S)[nH]c2ccc(N3CCOCC3)cc2c1=O)NCc1ccccc1	-	-	-	-	-	-
C=C1CCC[C@]2(C)C[C@H]3OC(=O)C(CNC(C)(CO)CO)[C@H]3CC12 (stereo not given in full)	?	?	-86	7.9µM	-	-
CCC(NC(=O)Nc1cc(Cl)ccc1OC)c1c(-n2cccc2)sc2c1CCN(C)C2 (stereo not given)	-	.	-	-	-	-
O=S(=O)(NCC(c1ccco1)N1CCN(c2ccc(F)cc2)CC1)c1ccccc1 (stereo not given)	-[7.34 µM]	.	-	-[7.34 µM]	?	-
Cc1ccc(-n2c(=O)c3c(c4cc(C)ccc4n3C)n(CC(=O)Nc3c(C)cccc3C)c2=O)cc1	-	.	-	-	-	-
N#Cc1ccc(CSc2nnc(-c3c[nH]c4ccccc34)n2-c2ccccc2)cc1	?	2.51µM	-64.3	?	?	?
CC(=O)Nc1ccc(S(=O)(=O)Nc2ccccn2)cc1	-	-	-	-	-	-
CNC(=O)Oc1ccc(-c2cn3cc(C)ccc3n2)cc1	-	0.65µM	-	-	0.32µM	13µM
COc1ccccc1N1CCN(Cc2cc(=O)oc3cc(C)ccc23)CC1	-	.	-	-	?	?
Cn1cc(CCNC(=O)N2CCOC2=O)c2ccccc21	.	.	-	.	.	.
SMILES	VACV Venus inh	Marburg entry inh	HCMV inh	VACV mCherry inh	LASV entry inh	FMDV inh
CCn1c(C)[n+](Cc2ccccc2)c2ccc(Cl)cc21	-	-	-67	-	.	-
CN(C)c1ccc(/C=C/c2cnnc3ccccc23)cc1	-	.	.	-	.	.
CCc1ccc(C2c3c(-c4cc(C)ccc4O)n[nH]c3C(=O)N2Cc2cccnc2)cc1 (stereo not given)	-	13µM	-	-	?	?
Cc1ccc(S(=O)(=O)N(Cc2ccccc2)c2ccccc2C(=O)N2CCCCC2)cc1	-	10µM	-	?	?	-
C/C(=N/NC(=O)CNC(=O)COc1ccccc1)c1ccco1	-	?	-63	-	-	-
C[N+]12CCC(CC1)[C@H](OC(=O)C(O)(c1ccccc1)c1ccccc1)C2	.	-	.	.	.	.
O=C(NCCCN1CCN(c2ccc(F)cc2)CC1)c1cnn(-c2ccc(F)cc2)c1-n1cccc1	-	.	-	-	?	?
Cc1ccc(C)n1C1C(=O)N(Cc2ccc(Cl)nc2)c2ccccc21 (stereo not given)	.	.	-	.	.	.
CN(C)c1ccc(/C=N/NC(=O)C[n+]2ccccc2)cc1	-	-	-	-	-	2.8µM
O=C1/C(=C/N(C(=O)c2ccco2)c2ccc(Cl)cc2)Sc2ccccc21	-	?	.	-	?	?
Cc1cccc(NC(=O)CSc2nncn2C)c1	-	-	-	-	-	-
O=C(Nc1ccc(F)cc1)c1nn(-c2ccccc2)c(=O)cc1Cl	28µM	7.1µM	-100	?	?	22µM
O=C(NCCc1ccc(F)cc1)c1cc2ccccc2oc1=O	.	.	-	.	.	-
C#CCCCO/N=C1/C[C@@H](O)[C@@H](O)[C@@H]2[C@@H]3C(=O)N(C[C@@H]4CCCO4)C(=O)[C@H]3CC[C@H]12	.	-	.	.	.	.
CCOC(=O)/C(=N/Nc1ccccc1)N1CCCc2ccccc21	-	?	-63	-	-	?
Cc1cccc(/C=C2/Sc3ccc(C(=O)NCCN4CCCC4)cc3NC2=O)c1	.	.	?	.	.	-
Cc1nn(CCc2n[nH]c(=S)n2-c2cccc(Cl)c2)c(C)c1[N+](=O)[O-]	.	-	-	.	-	-
COc1ccccc1-c1cc(C(F)(F)F)nc(S(=O)(=O)CCCC(=O)NC(C)C)n1	-	?	-	-	?	8.91µM
Cc1nc(Nc2ccncc2)c2oc3ccccc3c2n1	.	?	-98.3	.	-	?
Cc1cc(C)n(-c2nc(Nc3ccccc3C)nc(-n3nc(C)cc3C)n2)n1	.	-	-97	.	.	.
CCN1CCN(c2sc(S(=O)(=O)CC)nc2S(=O)(=O)c2ccc(Cl)cc2)CC1	-	.	?	-	.	-
COc1ccc(S(=O)(=O)N(CCc2ccccc2)CC(=O)NCc2ccc(C)cc2)cc1	-	.	-	-	-	-
O=C(Nc1ccc(Cc2nc3ccccc3s2)cc1)c1ccncc1	-	?	-85.9	-	-	-
Cc1ccn(CCC(=O)NCC2Cc3cc(Cl)cc(-c4ccc5[nH]ccc5c4)c3O2)n1 (stereo not given)	-	.	.	-	.	-
COc1ccc(CCNC(=O)CSC(=O)c2ccccc2)cc1OC	.	.	-60	.	.	-
Cc1ccc(S(=O)(=O)NCC(=O)N(CC(=O)NCc2ccco2)Cc2ccccc2)cc1	-	-	-	?	-	-
COC(=O)c1ccccc1NC(=O)CCS(=O)(=O)c1nc(-c2ccc3c(c2)OCO3)cc(C(F)(F)F)n1	-	-	-69.7	-	-	?
